MCL1 BIM primary: inhibitors of MCL1 binding to BIM-BH3, primary screen, biochemical, fluorescence polarization; hit rate 0.68% among 320,000; inhibition, % at 10.9 µM; Induced myeloid leukemia cell differentiation protein Mcl-1 (Homo sapiens), Q07820; GST-MCL1 / FITC-Bim-BH3 fluorescence polarization;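 active means inhibition above the mean inhibition of all tested compounds plus 3 SD, set per campaign, cut at about 40% in these data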;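 further: 0% = DMSO wells and 100% = unlabeled Bim-BH3 peptide control; higher means more loss of mP so more displacement of Bim peptide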
eLon inh: inhibitors of E. coli Lon protease, primary screen, biochemical, fluorescence polarization; P0A9M0; purified E. coli Lon protease; inhibition, % at 7.94 µM; hit rate 0.42% among 360,000; AID 602123, 2011; in the data active means inhibition above about 13%, passing the limit was not always enough;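 further: 0% = enzyme with probe and DMSO and 100% = no enzyme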
MEX-5 binding: MEX-5 zinc finger RNA-binding disruptors – biochemical, C. elegans, fluorescence polarization, MLPCN library, primary screen; Zinc finger protein mex-5 (Caenorhabditis elegans), Q9XUB2; MEX-5/FITC-TCR2 RNA binding; hits give low values; activity score (negative = inhibition of binding), % at 10 µM; hit rate 0.38% among 300,000; AID 1832, 2009;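 active means inhibition past about -25% in most replicates, and total fluorescence under double the plate's negative control median, limit read from the data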;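 further: 0% = DMSO and -100% = 5 µM competing unlabeled TCR2 RNA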
Bcl-xL primary: inhibitors of human Bcl-xL, primary screen, biochemical, fluorescence polarization, HTS; Bcl-2-like protein 1 (Homo sapiens), Q07817; GST-Bcl-xL / FITC-Bim BH3 peptide fluorescence polarization; inhibition, % at 10.9 µM; hit rate 0.7% among 320,000;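 active means inhibition above the mean of all tested compounds plus 3 SD, cutoff set per campaign, cut at about 30% in these data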;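 further: 0% = DMSO wells and 100% = unlabeled Bim-BH3 peptide competitor; inhibitors lower millipolarization by displacing the labeled peptide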
GLD-1 TGE inh: GLD-1/TGE RNA complex disruptors, primary screen, biochemical, fluorescence polarization; Female germline-specific tumor suppressor gld-1 (Caenorhabditis elegans), Q17339; purified GLD-1 + fluorescein TGE RNA; inhibition, % at 5.96 µM; hit rate 0.44% among 320,000;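 active means percent inhibition above a per-plate cutoff, the plate mean of test compounds plus 3 SD, cut at about 30% in these data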;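 further: 0% = DMSO wells with GLD-1 and probe and 100% = wells lacking GLD-1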
Target sequence (Q17339 whole entry, looked up): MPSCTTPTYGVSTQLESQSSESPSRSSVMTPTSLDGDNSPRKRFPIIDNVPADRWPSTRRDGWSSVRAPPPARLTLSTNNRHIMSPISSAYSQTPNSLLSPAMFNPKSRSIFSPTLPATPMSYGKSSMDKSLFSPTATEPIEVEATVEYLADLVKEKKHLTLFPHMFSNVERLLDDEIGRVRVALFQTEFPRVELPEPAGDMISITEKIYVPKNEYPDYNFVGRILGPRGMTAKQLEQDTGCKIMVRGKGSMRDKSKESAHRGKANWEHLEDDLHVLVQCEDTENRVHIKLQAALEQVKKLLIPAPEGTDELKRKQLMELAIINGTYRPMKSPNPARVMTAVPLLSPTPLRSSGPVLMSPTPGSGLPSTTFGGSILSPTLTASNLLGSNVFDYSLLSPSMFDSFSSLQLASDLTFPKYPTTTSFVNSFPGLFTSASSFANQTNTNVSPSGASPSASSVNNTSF
eLon confirm: E. coli Lon protease inhibitor retest, confirmation, biochemical, fluorescence polarization | shares compounds with eLon inh | purified E. coli Lon | inhibition, % at 7.94 µM | hit rate 31% among 1,400; in the data active means inhibition above about 16%;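 further: 0% = enzyme with probe and DMSO and 100% = no enzyme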
* = called active by the depositor. This is a sample that favours compounds with a hit; in the whole collection about 1.4% have one here.

`O=C(COC(=O)c1ccccc1O)NCCc1c[nH]c2ccccc12` gave eLon inh -13 and GLD-1 TGE inh 3.
For Cc1nnc(SCC(=O)Nc2cccc(S(=O)(=O)N3CCCC3)c2)n1C1CC1 the results were eLon inh -2.
Screening CCOc1cc(/C=C(/C#N)c2nc3ccccc3[nH]2)ccc1Oc1ccc([N+](=O)[O-])cn1 returned MCL1 BIM primary 1, eLon inh -12, MEX-5 binding 0, Bcl-xL primary -4 and GLD-1 TGE inh -3.
For O=C1CCCCC1(c1ccccc1)c1ccccc1 the results were eLon inh -1.
Screening COc1cc(C(=O)OCC(=O)Nc2ccccc2C(=O)NC2CC2)c([N+](=O)[O-])cc1OC returned MCL1 BIM primary -1, eLon inh 35*, Bcl-xL primary -1, GLD-1 TGE inh -8 and eLon confirm -37.
CN(/N=C/c1ccc(N(C)C)cc1)C1=NS(=O)(=O)c2ccccc21 was read as MCL1 BIM primary 4, eLon inh 47*, MEX-5 binding 42, Bcl-xL primary 14, GLD-1 TGE inh 6 and eLon confirm inactive.
Screening Cc1ccc(S(=O)(=O)N2CC(O)CC2C(=O)OCC(=O)Nc2ccc([N+](=O)[O-])cc2C(F)(F)F)cc1C (configuration not stated) returned eLon inh 11 and GLD-1 TGE inh -2.
CCn1c(CC(=O)Nc2ccccc2F)nnc1SCC(=O)NC1CCCC1 was read as MCL1 BIM primary -1, eLon inh 17*, MEX-5 binding 1, Bcl-xL primary -6, GLD-1 TGE inh 0 and eLon confirm 5.
`Cc1cc2cc(CNS(=O)(=O)c3ccc4ccccc4c3)ccc2n1C` gave MCL1 BIM primary 1, eLon inh 16*, MEX-5 binding 0, Bcl-xL primary 8, GLD-1 TGE inh 12 and eLon confirm 12.
CC(=O)OC1CC(C)(C)N(OC(=O)c2ccccc2)C(C)(C)C1 was read as MCL1 BIM primary -4, eLon inh 15*, MEX-5 binding 1, Bcl-xL primary 0, GLD-1 TGE inh 0 and eLon confirm 6.
For O=C(/C=C/c1ccccc1)N/C(=C/c1ccccc1)C(=O)N1CCCCC1 the results were MCL1 BIM primary -2, eLon inh -1, MEX-5 binding 1, Bcl-xL primary -2 and GLD-1 TGE inh 0.
`CCC(c1nnc(SC(C)C(=O)NC2CC2)n1-c1ccc(OC)cc1)N(C)C` (configuration not stated) gave MCL1 BIM primary 4, eLon inh 19*, Bcl-xL primary 5, GLD-1 TGE inh 1 and eLon confirm 4.
Screening O=C(/C(=C/O)N=Nc1ccccc1)c1cccs1 returned MCL1 BIM primary 3, eLon inh 22*, MEX-5 binding -3, Bcl-xL primary 1, GLD-1 TGE inh 1 and eLon confirm 12.
`Cc1ccc(C(=O)NC(=S)NNS(=O)(=O)c2ccc(C)cc2)cc1` gave MCL1 BIM primary 1, eLon inh 20, MEX-5 binding -2, Bcl-xL primary -2 and GLD-1 TGE inh 6.
O=C(CN1CCN(S(=O)(=O)c2ccc(Cl)s2)CC1)N1CCOCC1 was read as MCL1 BIM primary -8, eLon inh -9, MEX-5 binding -2, Bcl-xL primary -1 and GLD-1 TGE inh -2.
`COc1ccc(C(C)=O)c2c(O)cccc12` gave MCL1 BIM primary -9, eLon inh 1, MEX-5 binding -2, Bcl-xL primary 0 and GLD-1 TGE inh 7.
`COc1ccccc1NC(=O)C(C)OC(=O)Cc1ccsc1` (configuration not stated) gave eLon inh -5.
Screening Cc1nnc2c(NCCc3ccccc3)nc3ccccc3n12 returned MCL1 BIM primary -1, eLon inh -6, MEX-5 binding -2, Bcl-xL primary 2 and GLD-1 TGE inh -6.

Assay outcomes: PubChem, several laboratories
